Screening results deposited in PubChem by Broad Institute.
This is a sample that favours compounds with a hit; in the whole collection about 1.3% have one here.
ID4 SMM: ID4 (human) binding; calls only; P47928; 31,000 tested, 1.2% active; small molecule microarray, Flag-ID4 binding, fluorescence F/B; call rule not given here;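 note: a binder raises fluorescence above local background on the spot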
STK33 inh: human STK33 kinase inhibition. inhibition, % at 12.5 µM. ADP-Glo luminescence, MBP substrate. Q9BYT3. 27,000 tested, 0.44% active. AID 2322; in the data active = inhibition above about 20%
Target sequence (Q9BYT3 whole entry, looked up): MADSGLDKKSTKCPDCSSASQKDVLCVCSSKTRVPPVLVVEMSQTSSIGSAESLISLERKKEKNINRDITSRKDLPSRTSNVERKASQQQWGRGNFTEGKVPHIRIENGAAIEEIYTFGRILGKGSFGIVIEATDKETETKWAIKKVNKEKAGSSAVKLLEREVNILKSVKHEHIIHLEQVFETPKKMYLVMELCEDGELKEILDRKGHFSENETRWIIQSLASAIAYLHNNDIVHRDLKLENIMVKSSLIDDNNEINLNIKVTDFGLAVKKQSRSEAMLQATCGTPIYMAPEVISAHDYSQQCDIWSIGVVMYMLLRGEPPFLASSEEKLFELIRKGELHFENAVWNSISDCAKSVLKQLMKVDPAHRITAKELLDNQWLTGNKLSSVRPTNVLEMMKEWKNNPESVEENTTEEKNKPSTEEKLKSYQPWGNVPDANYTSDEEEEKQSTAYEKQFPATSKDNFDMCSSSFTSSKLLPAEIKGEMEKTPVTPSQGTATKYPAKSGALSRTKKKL
A number is an active result; 0 = inactive; - = no result shown; + = active, no number.

SMILES	ID4 SMM	STK33 inh
CCCNC(=O)N(C)C[C@H]1Oc2ncc(-c3ccc(C(=O)N(C)C)cc3)cc2C(=O)N([C@H](C)CO)C[C@H]1C	+	-
COc1cccc(C(=O)Nc2ccc(NC(=O)C3CCCCC3C(=O)O)cc2)c1 (stereo not drawn)	+	0
COc1cccc(S(=O)(=O)N(C)C[C@H]2Oc3ncc(-c4cccc(C(=O)N(C)C)c4)cc3C(=O)N([C@H](C)CO)C[C@@H]2C)c1	+	-
CC(Sc1ncnc2sc3c(c12)CCCC3)C(=O)Nc1ccc(Br)cc1 (stereo not drawn)	0	0
C[C@@H]1CN([C@H](C)CO)C(=O)c2cc(NC(=O)Cc3cn(C)c4ccccc34)ccc2O[C@H]1CN(C)C(=O)Nc1ccccc1	0	-
CS(=O)(=O)Nc1ccc(S(=O)(=O)NCC2CCCO2)cc1 (stereo not drawn)	0	0
O=C(CSc1nc2[nH]ncc2c(=O)n1-c1ccccc1)Nc1ccc(F)c(Cl)c1	0	0
Nc1ncnc2c1c(I)cn2C1OC(CO)C(O)C1O (stereo not drawn)	0	53
C[C@H](CO)N1C[C@H](C)[C@@H](CN(C)C)Oc2ncc(-c3ccncc3)cc2C1=O	0	-
O=C(CSc1nnc(-c2cccnc2)n1-c1ccccc1)N1CCN(c2ccc(F)cc2)CC1	+	0
Cc1ccc(N(CC(=O)Nc2c(C)n(C)n(-c3ccccc3)c2=O)S(C)(=O)=O)cc1Cl	+	0
Cc1c(NC(=S)NCc2ccccn2)c(=O)n(-c2ccccc2)n1C	0	0
C[C@H](CO)N1C[C@H](C)[C@H](CN(C)C(=O)Nc2ccc(C(F)(F)F)cc2)Oc2c(NC(=O)Nc3cccc4ccccc34)cccc2C1=O	+	-
CC(C)c1ccc2c(c1)c1c3c(cncn32)CCC1	0	-
Cc1ccc(C(C)C)c(OCC(=O)Nc2ncc(I)cc2C)c1	0	0
O=C(Nc1sccc1C(=O)N1CCOCC1)c1cc2ccccc2oc1=O	0	0
Cn1c(=O)[nH]c(=O)c2c1ncn2CCNCc1ccco1	+	0
COc1ccc(CCNC(=O)C2OCCc3ccccc32)cc1OC (stereo not drawn)	+	0
CCCNC(=O)N(C)C[C@H]1Oc2ncc(-c3ccncc3)cc2C(=O)N([C@@H](C)CO)C[C@H]1C	0	-
O=C(CCCCc1ccc(O)cc1)CCc1ccc(O)cc1	-	0
C[C@@H]1CN([C@@H](C)CO)C(=O)c2cc(NC(=O)Nc3ccccc3)ccc2O[C@@H](C)CCCCO[C@@H]1CN(C)S(=O)(=O)c1ccc(F)cc1	0	-
COC(=O)c1c(NC(=O)CSc2nnc3ccccn23)sc(C)c1C	+	0
O=C(NCc1ccco1)C1OCCc2ccccc21 (stereo not drawn)	0	0
COc1cc2c(cc1O)CCC1C2CCC2(C)C(O)CCC12 (stereo not drawn)	0	-
Cc1c(NC(=S)NCCc2c[nH]c3ccccc23)c(=O)n(-c2ccccc2)n1C	+	0
SMILES	ID4 SMM	STK33 inh
CC(C)(C)c1cn2c3ccccc3nc2n1CCCN1CCCCC1	0	0
COC(=O)c1nnn(CC(=O)N(Cc2ccccc2)c2ccc(Br)cc2)c1C(=O)OC	0	-
CC1=CCC2[C@](C)(CCC[C@]2(C)C(=O)O)[C@H]1CCc1ccoc1 (stereo partly drawn)	-	0
O=S(=O)(c1cccc2cccnc12)N1CCN(Cc2ccc(OCCO)cc2)CC1	+	0
O=C(O)COc1ccc(OCCNC[C@@H](O)COc2ccccc2)cc1	+	-
O=C(Nc1ccccc1C(=O)O)c1cccc(S(=O)(=O)NCc2ccccc2)c1	0	0
CCOc1ccc(NC(=O)N(Cc2cn(C)c3ccccc23)C2CCCCC2)cc1	0	-
O=S(=O)(NC1CCN(Cc2ccc(OCCO)cc2)CC1)c1cccc2cccnc12	0	-
C[C@H]1CN([C@@H](C)CO)C(=O)c2cc(NC(=O)Cc3cn(C)c4ccccc34)ccc2O[C@H]1CN(C)C(=O)Nc1ccccc1	+	-
CC(=O)O[C@@H]1CC2C(C)(C)CCC[C@]2(C)C2CC[C@]3(C)C(=CC(=O)O[C@H]3c3ccoc3)[C@@]21C (stereo partly drawn)	-	0
COCCNC(=O)COc1ccc(OCCNC[C@@H](O)COc2ccccc2)cc1	0	-
CC1(C)S[C@@H]2[C@H](NC(=O)[C@H](NC(=O)N3CCNC3=O)c3ccccc3)C(=O)N2[C@H]1C(=O)O	0	0
C[C@H](CO)N1C[C@H](C)[C@@H](CN(C)C(=O)Nc2ccc(C(F)(F)F)cc2)Oc2c(NC(=O)Nc3cccc4ccccc34)cccc2C1=O	0	-
COc1ccc(-c2oc3c(OC)c(OC)c(OC)c(O)c3c(=O)c2OC)cc1OC	-	0
O=C(Nc1ccc(S(=O)(=O)Nc2ncccn2)cc1)C1CCC1	0	0
O=C(Cn1cnc2sc(-c3ccccc3)cc2c1=O)Nc1ccccc1	0	0
C[C@@H]1CN([C@@H](C)CO)C(=O)c2cc(/C=C/c3ccccc3)cnc2O[C@H]1CN(C)C(=O)Nc1ccccc1F	+	-
Cc1nccc(-c2cccc(NS(=O)(=O)c3ccccc3C(F)(F)F)c2)n1	-	0
Cc1c(NC(=O)CN(c2cccc(F)c2)S(C)(=O)=O)c(=O)n(-c2ccccc2)n1C	0	0
Cc1ccc(-n2c(Cn3ncc4ccccc4c3=O)n[nH]c2=S)c(Br)c1	0	0
O=C(O)C1C2C=CC(C2)C1C(=O)N1CCc2c([nH]c3ccccc23)C1C(F)(F)F (stereo not drawn)	0	-
O=S(=O)(NCC1CCN(Cc2cccc(OCCO)c2)CC1)c1ccc(Cl)c(Cl)c1	-	0
C=CS(=O)(=O)c1ccc(OC)c(N)c1	-	0
C[C@@H]1CN([C@@H](C)CO)C(=O)c2cc(-c3ccncc3)cnc2O[C@H]1CN(C)C	+	-
COc1cc2oc(-c3ccccc3)cc(=O)c2c(O)c1OC	0	0
CS(=O)(=O)N(CC(=O)Nc1cccc(Br)c1)c1cccc(Cl)c1	0	0
COc1ccc(CN(C)C[C@@H]2Oc3ccc(NC(=O)Cc4cn(C)c5ccccc45)cc3C(=O)N([C@H](C)CO)C[C@@H]2C)cc1	0	-
